Experiment [1] relates to Zika virus NS2B-NS3 protease (linked construct). The experiment in a line: Primary screen NINDS Rhodamine qHTS for Zika virus inhibitors (AID 1347160). Also: nearly all actives have a fitted effect of over 55% in size. As to activity change, negative = inhibition: % is scaled to controls: 0 for no effect and ±100 for the full control effect. In outline:
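Aprotinin served as in-plate control. Conditions: 25 nM linked NS2B-NS3, pH 8.0 Tris buffer, titrated compounds, 15 min preincubation and 15 min reaction with 1.5 microM Rhod110 substrate at room temperature.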
A general note: Quantitative high-throughput screening tests each substance at several concentrations.

Experiment [2] deals with Calcium and integrin-binding protein 1 (Homo sapiens) (UniProt Q99828). As to the kind of experiment: Primary qHTS for Identification of Calcium Integrin Binding Protein 1 (CIB1) Competitor (AID 1508620).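 Also: GST tagged CIB1 binding a fluorescein labelled alphaIIb integrin peptide tracer; top concentration of the series differs between compounds; % is scaled to controls: 0 for no effect and ±100 for the full control effect.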 In outline: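 CIB1-GST (1 uM final) and compound incubated 15 min at room temperature before adding FITC-alphaIIb peptide tracer (100 nM final). Competition for binding read by fluorescence polarization (ex 480, em 540) after another 15 min at room temperature.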
Chain of Calcium and integrin-binding protein 1 (Homo sapiens) (Q99828 whole entry, looked up): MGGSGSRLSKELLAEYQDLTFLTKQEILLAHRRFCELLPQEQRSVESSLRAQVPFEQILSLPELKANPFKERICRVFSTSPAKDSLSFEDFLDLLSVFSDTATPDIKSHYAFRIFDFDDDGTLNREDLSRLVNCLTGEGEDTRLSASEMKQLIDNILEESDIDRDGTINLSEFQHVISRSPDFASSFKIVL

Experiment [3] in a line: Primary qHTS for inhibitors of nuclear receptor binding SET domain protein 2 (NSD2) in an isogenic RCH-ACV NSD2 p.E1099K mutant (9B) (AID 1645876). Also: potency is read from the fitted curve at half-maximal effect; nearly all actives have a fitted effect of over 70% in size.
The nature of experiment [4]: Primary qHTS for inhibitors of nuclear receptor binding SET domain protein 2 (NSD2) in an RCH-ACV wild type WT cells (2C) (AID 1645877). Also: potency is read from the fitted curve at half-maximal effect; nearly all actives have a fitted effect of over 70% in size.
For experiment [5], the target named is Glutathione peroxidase 1 (Homo sapiens) (UniProt P07203). As to the kind of experiment: Primary qHTS Assay for Inhibitors of Recombinant Selenoprotein Glutathione Peroxidase 1 (GPX1) (AID 1845191). Also: nearly all actives have a fitted effect of over 65% in size. In outline:
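NADPH consumption tracked by fluorescence at 340/450 nm between t=0 and t=15 min, room temperature. Final mix: 10 nM GPX1, 100 nM glutathione reductase, 1 mM GSH, 0.5 mM NADPH, 0.5 mM cumene hydroperoxide, 0.01% BSA; 30 min compound–enzyme preincubation.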

Experiment [6] deals with Phospholipid hydroperoxide glutathione peroxidase GPX4 (Homo sapiens) (UniProt P36969). The experiment in a line: Primary qHTS Assay for Inhibitors of Recombinant Selenoprotein Glutathione Peroxidase 4 (GPX4) (AID 1845192). Also: nearly all actives have a fitted effect of over 65% in size. As to activity change, negative = inhibition: % is scaled to controls: 0 for no effect and ±100 for the full control effect. The conditions noted are these: outcome: dose series up to 50 µM unless noted. In outline: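 NADPH consumption followed by fluorescence at 340/450 nm, t=0 and after 15 min at room temperature. Reaction started with cumene hydroperoxide (0.5 mM final) after 30 min compound–GPX4 preincubation; final 200 nM GPX4, 100 nM GR, 1 mM GSH, 0.5 mM NADPH.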
Chain of Phospholipid hydroperoxide glutathione peroxidase GPX4 (Homo sapiens) (P36969 whole entry, looked up): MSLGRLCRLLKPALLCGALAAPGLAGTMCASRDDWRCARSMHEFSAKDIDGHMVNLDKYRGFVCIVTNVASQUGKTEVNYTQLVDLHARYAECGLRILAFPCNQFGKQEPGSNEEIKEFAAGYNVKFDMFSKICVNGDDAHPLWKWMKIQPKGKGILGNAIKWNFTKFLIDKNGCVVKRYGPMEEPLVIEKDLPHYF

In experiment [7] the target is Luciferin 4-monooxygenase (Photinus pyralis) (UniProt P08659). As to the kind of experiment: Primary firefly luciferase (FLuc) qHTS assay for identification of artifact compounds. (AID 1845220). Also: nearly all actives have a fitted effect of over 60% in size.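 As to activity change, negative = inhibition: plate controls were DMSO vehicle for no effect and no enzyme for full effect.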 The procedure, abridged: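 FLuc 10 nM; luciferin 10 uM; ATP 10 uM; Tris-acetate pH 7.6, Mg-acetate 10 mM; 15 min RT preincubation; 5 min reaction; luminescence.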
A short description of experiment [8]: Primary redox qHTS assay for identification of artifact compounds. (AID 1845223).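 Also: 0% = DMSO and 100% = reference compound.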 The procedure, abridged: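 Redox-cycling detection via DTT (250 uM final) oxidation coupled to Amplex Red (25 uM)/HRP (250 mU/mL) in HBSS. 15 min preincubation plus 30 min after DTT, room temperature. Ex/Em 525/598 nm; 4-parameter Hill fit against DMSO and 10 uM DA3003.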
A further experiment relates to HaCat. The experiment in a line: Cytotoxic Profiling of Annotated Libraries Using Quantitative High-Throughput Screening (AID 1296008). Also: nearly all actives have a fitted effect of over 60% in size. Also: potency is read from the fitted curve at half-maximal effect. Conditions: Five cell lines viability, CellTiter-Glo ATP luminescence, 48-72 h; max response: stronger effect = lower value. In outline:
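Cytotoxicity was measured as CellTiter-Glo ATP luminescence, read after 10 min at room temperature. Compound treatment of the cells lasted 48 or 72 hr at 37 degrees Celsius in a qHTS format.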
(Cellular ATP, detected with luciferase, serves as a proxy for viable cell number.)

In another experiment the test system is C33A. As to the kind of experiment: Primary qHTS to identify gynecologic anti-cancer compounds using libraries of approved drugs and bioactive compounds (AID 1345084). Also: nearly all actives have a fitted effect of over 55% in size. Also: potency is read from the fitted curve at half-maximal effect. As to activity change, negative = cytotoxicity: % is scaled to controls: 0 for no effect and ±100 for the full control effect. Conditions: Gynecologic cancer cell panel viability, ATPlite luminescence, 48 h; series mostly up to 57.5 µM. In outline: (§1)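 Cells, 1,000 per well, plated 16 h, then exposed 48 h at 37 C to compounds. Viability by ATPlite luminescence after 15 min at room temperature.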

A further experiment has as its system CASKI. The experiment is described as above. Conditions: Gynecologic cancer cell panel viability, ATPlite luminescence, 48 h; series mostly up to 57.5 µM. The procedure, abridged:
as §1

Another experiment has as its system Es-2. Described as above. Conditions: Gynecologic cancer cell panel viability, ATPlite luminescence, 48 h; series mostly up to 57.5 µM. The procedure, abridged:
as §1

In another experiment the test system is HeLa. Described as above. The conditions noted are these: Gynecologic cancer cell panel viability, ATPlite luminescence, 48 h; series mostly up to 57.5 µM. The procedure, abridged:
as §1

In another experiment the test system is Hek293T. Described as above. Conditions: Gynecologic cancer cell panel viability, ATPlite luminescence, 48 h, control line for the selectivity index; series mostly up to 57.5 µM. The procedure, abridged:
as §1

Another experiment deals with JEG-3. The experiment is described as above. The conditions noted are these: Gynecologic cancer cell panel viability, ATPlite luminescence, 48 h; series mostly up to 57.5 µM. The procedure, abridged: as §1
The test system of another experiment is OV90. The description is as above. Conditions: Gynecologic cancer cell panel viability, ATPlite luminescence, 48 h; series mostly up to 57.5 µM. The procedure, abridged: as §1
For another experiment, the system named is Tov-21-G. The experiment is described as above. The conditions noted are these: Gynecologic cancer cell panel viability, ATPlite luminescence, 48 h; series mostly up to 57.5 µM. In outline: as §1
The test system of another experiment is Tov112D. Described as above. Conditions: Gynecologic cancer cell panel viability, ATPlite luminescence, 48 h; series mostly up to 57.5 µM. In outline:
as §1

Experiment [9] has as its system Nanoluciferase (engineered Oplophorus gracilirostris luciferase). As to the kind of experiment: Primary Nanoluciferase (NLuc) qHTS assay for identification of artifact compounds. (AID 1845222).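 Also: NLuc secreted into diluted conditioned medium of S16 cells; 0% = DMSO and -100% = no enzyme.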 In outline: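 NLuc from S16 cell medium (1:55) plus test compounds, 15 min, room temperature. Luminescence after Nano-Glo (1:100) addition, 5 min.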

The structures appear in SMILES notation. Unmarked numbers belong to inactive results. Inconclusive results are not listed. Activity calls are given as the source filed them. Calls follow the shape of the dose curve; as a rule, active = well fitted curve in the direction sought with a large enough effect; inconclusive = small, poorly fitted or top-dose-only effect, or another doubt; inactive = no such curve, though single readings can be large; an effect the other way counts as inactive or inconclusive.

Chain of Glutathione peroxidase 1 (Homo sapiens) (P07203 whole entry, looked up): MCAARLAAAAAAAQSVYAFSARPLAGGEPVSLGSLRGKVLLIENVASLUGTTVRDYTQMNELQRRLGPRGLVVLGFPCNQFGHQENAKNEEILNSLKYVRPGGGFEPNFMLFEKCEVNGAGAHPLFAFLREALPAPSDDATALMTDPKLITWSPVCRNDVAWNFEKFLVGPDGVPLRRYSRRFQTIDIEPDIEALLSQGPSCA

With `O=C(Nc1ccc(F)cc1)N1CCc2ccccc2C1c1ccc(C(F)(F)F)cc1` (configuration not stated), the Potency result (in experiment [1]; in [5]; in experiment [6]; in experiment [7]; in experiment [8]; with C33A) was “inactive” throughout. In addition, the Potency entry in the experiment on CASKI, in the experiment on Es-2, in the experiment on HeLa, in the experiment with Hek293T, with JEG-3 and with OV90 was “inactive” throughout. The Potency entry in the experiment on Tov-21-G and with Tov112D was “inactive” throughout. Also, in experiment [2], the outcome was inactive. The Potency is 18.3 µM (active) in experiment [3], 18.3 µM (active) in experiment [4] and 14.6 µM (active) in the experiment on HaCat.
As to `CC1(C)CC[C@]2(C(=O)OC3OC(CO)C(O)C(O)C3O)CC[C@]3(C)C(=CCC4[C@@]5(C)CC[C@H](OC6OC(C(=O)O)C(O)C(O)C6O)C(CO)(CO)C5CC[C@]43C)[C@@H]2C1` (some centres not stated), the Potency entry in [1], in experiment [5] and in [6] was “inactive” in each case. Besides, the result in experiment [2] was inactive. For the same molecule, the values for the Potency in [3] and in experiment [4] were 0.869 µM (active) and 0.435 µM (active), respectively. In experiment [7], the activity change, negative = inhibition was 0.233% [at 11.6 µM]. The activity, negative = inhibition in experiment [9] was -2.38% [at 11.6 µM]. For the same molecule, the redox activity (% of DA3003) in [8] was 7.5% [at 11.5 µM]. Besides, the activity change, negative = cytotoxicity in the experiment with HeLa was -15.8% [at 11.6 µM]; with Hek293T, -26.5% [at 11.6 µM]; with OV90, -19.7% [at 11.6 µM]; with Tov-21-G, -29.8% [at 11.6 µM]; with Tov112D, -7.53% [at 11.6 µM].
Turning to `CCC(=O)c1cc(-c2ccc(Cl)cc2)n(-c2ccc(S(N)(=O)=O)cc2)c1C`, the Potency entry in [1], in [5], in [6], in experiment [7], in [9] and in experiment [8] was “inactive” in each case. Also, the Potency entry in the experiment on C33A, in the experiment on CASKI, in the experiment with Es-2, with HeLa, in the experiment with Hek293T and with JEG-3 was “inactive” throughout. For the same molecule, the Potency entry in the experiment with OV90, in the experiment with Tov-21-G and in the experiment on Tov112D was “inactive” each time. Further, the outcome in experiment [2] was inactive. In addition, the values for the Potency in [3] and in experiment [4] were 23 µM (active) and 16.3 µM (active), respectively.
For the molecule `CC1(C)CC23[C@@H]4CC(=O)[C@@H]2COC(=O)[C@@H]3CC[C@H]41`, the Potency result (in experiment [1]; in experiment [5]; in experiment [7]; in experiment [8]; in the experiment with C33A; in the experiment with CASKI) was “inactive” throughout. Besides, the Potency entry with Es-2, in the experiment on HeLa, with JEG-3, in the experiment with OV90 and in the experiment on Tov112D was “inactive” each time. Moreover, the outcome in [2] was inactive. Further, the Potency is 12.9 µM (active) in experiment [3] and 7.28 µM (active) in experiment [4]. Moreover, in the experiment on HaCat, the max response was -1.08%.
`O=C1c2c(O[C@@H]3O[C@H](CO)[C@@H](O)[C@H](O)[C@H]3O)cc(O)cc2OC1(O)Cc1ccc(O)cc1` (some centres not stated): the Potency entry in experiment [1], in experiment [5], in [6], in experiment [7], in [9] and in [8] was “inactive” in each case. For the same molecule, the Potency result in the experiment on Es-2, with HeLa, in the experiment on JEG-3, in the experiment on OV90 and with Tov-21-G was “inactive” throughout. In addition, the result (in experiment [2]; in the experiment on HaCat) was inactive. In addition, the Potency in [3] is 7.96 µM (active); in [4], 4.47 µM (active).
Consider `COc1ccccc1-c1cc(Nc2cccc(CS(N)(=O)=O)c2)ncn1`, for which the Potency entry in [1], in experiment [5], in experiment [6], in [7], in [9] and in [8] was “inactive” throughout. Besides, in [2], the outcome was inactive. For the same molecule, the Potency in experiment [3] is 4.09 µM (active); in [4] it was 2.9 µM (active); in the experiment with HeLa, 22.4 µM (active); with Hek293T, 20 µM (active).
Regarding `C=C1/C(=C/C=C2\CCC[C@]3(C)[C@@H]([C@H](C)/C=C/C(=O)C4CC4)CC[C@@H]23)C[C@@H](O)C[C@@H]1O`, the outcome (in experiment [2]; with HaCat) was inactive. The values for the Potency in experiment [3] and in [4] were 16.3 µM (active) and 23 µM (active), respectively. Moreover, the Potency entry (in experiment [5]; in experiment [6]; in [7]; with C33A; with CASKI; in the experiment with Es-2) was “inactive” in each case. For the same molecule, the Potency result in the experiment on HeLa, in the experiment on Hek293T, in the experiment on JEG-3, in the experiment on OV90, with Tov-21-G and in the experiment on Tov112D was “inactive” in each case.

Values taken from PubChem BioAssay (NCATS).
